Experimental data taken from PubChem BioAssay AID2073 (Sanford-Burnham Center for Chemical Genomics, 2009).
Screen size: about 290,000 compounds; about 570 (0.2%) were called active. Inconclusive results (about 1%) are left out. No stated cut-off is given here; in the data, active means inhibition mostly above about 51% (no sharp cut-off); inconclusive means no clear call, values can overlap the other calls; inactive means mostly below about 53%. The list comes from a sample in which actives are over-represented; it also holds similar structures and randomly drawn compounds.

Molecular target: Voltage-dependent N-type calcium channel subunit alpha-1B (Homo sapiens) (UniProt Q00975)
Sequence (Q00975 whole entry, looked up): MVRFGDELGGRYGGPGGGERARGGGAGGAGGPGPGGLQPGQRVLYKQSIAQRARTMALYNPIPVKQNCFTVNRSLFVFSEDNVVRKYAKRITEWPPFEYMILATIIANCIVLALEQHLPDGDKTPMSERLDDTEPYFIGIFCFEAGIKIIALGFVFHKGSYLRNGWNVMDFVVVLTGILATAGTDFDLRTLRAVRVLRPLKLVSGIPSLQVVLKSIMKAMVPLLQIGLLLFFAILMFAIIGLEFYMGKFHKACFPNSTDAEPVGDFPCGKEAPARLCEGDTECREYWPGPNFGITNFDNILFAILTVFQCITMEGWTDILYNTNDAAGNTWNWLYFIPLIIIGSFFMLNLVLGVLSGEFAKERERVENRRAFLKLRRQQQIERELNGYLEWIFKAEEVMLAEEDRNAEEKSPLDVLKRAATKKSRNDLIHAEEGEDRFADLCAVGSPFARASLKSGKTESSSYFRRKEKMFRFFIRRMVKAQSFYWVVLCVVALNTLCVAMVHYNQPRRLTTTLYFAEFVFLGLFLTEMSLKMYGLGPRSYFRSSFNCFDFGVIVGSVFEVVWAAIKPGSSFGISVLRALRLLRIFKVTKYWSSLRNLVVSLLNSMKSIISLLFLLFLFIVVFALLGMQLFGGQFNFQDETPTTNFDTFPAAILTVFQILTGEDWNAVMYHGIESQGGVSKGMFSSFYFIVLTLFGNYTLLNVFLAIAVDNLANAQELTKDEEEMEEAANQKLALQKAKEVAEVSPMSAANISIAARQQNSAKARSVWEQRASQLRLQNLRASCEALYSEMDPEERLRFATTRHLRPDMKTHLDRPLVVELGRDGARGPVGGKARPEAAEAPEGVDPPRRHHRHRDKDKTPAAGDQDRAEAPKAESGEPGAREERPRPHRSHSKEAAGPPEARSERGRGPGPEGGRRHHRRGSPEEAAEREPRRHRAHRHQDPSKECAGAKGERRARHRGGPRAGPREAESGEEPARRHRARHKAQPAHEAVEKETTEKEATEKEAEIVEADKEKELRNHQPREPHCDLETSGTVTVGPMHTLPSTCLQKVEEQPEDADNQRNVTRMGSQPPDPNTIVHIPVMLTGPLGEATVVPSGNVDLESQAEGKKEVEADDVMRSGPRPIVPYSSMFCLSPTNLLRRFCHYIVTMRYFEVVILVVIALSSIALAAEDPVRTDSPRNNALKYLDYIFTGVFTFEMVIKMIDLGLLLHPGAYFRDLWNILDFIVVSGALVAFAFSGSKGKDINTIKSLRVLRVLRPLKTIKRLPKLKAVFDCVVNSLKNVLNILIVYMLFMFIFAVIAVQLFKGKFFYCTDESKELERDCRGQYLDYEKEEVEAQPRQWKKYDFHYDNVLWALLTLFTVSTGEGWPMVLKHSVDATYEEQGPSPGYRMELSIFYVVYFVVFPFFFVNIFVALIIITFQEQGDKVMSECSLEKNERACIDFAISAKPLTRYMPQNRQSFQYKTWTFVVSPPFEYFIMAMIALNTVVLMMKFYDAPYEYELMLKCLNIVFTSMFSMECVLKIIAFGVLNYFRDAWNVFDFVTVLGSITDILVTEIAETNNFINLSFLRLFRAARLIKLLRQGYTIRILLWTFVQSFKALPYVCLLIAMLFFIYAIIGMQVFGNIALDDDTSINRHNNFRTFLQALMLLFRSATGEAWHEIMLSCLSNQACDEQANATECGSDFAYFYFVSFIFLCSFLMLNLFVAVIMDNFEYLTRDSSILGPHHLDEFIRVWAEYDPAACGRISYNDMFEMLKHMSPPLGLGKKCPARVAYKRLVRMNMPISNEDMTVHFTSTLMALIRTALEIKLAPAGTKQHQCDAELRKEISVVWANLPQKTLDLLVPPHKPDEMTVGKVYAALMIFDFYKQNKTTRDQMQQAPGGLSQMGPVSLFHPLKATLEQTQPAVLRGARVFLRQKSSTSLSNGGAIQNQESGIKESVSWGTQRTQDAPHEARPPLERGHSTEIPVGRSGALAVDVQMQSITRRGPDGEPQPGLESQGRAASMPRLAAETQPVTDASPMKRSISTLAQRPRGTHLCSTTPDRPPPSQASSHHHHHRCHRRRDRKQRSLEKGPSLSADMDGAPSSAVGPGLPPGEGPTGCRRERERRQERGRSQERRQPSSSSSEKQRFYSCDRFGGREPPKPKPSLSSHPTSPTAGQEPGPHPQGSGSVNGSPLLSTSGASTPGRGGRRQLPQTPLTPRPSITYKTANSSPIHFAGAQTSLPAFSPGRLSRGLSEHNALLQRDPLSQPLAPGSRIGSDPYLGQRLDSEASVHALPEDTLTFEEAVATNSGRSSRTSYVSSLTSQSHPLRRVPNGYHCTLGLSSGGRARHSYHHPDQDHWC
Assay: inhibitors of Mint1-CaV2.2 protein interaction, biochemical, HTRF (AID 2073)
Details: at 20 µM, stronger effect = higher value
[1] = measured here: average of repeat tests

`Cc1cc(C(=O)COc2cccnc2[N+](=O)[O-])c(C)n1Cc1ccco1` was tested, and the inhibition was 78.9% (active).

In the case of `O=C(NCCCN1CCOCC1)c1sc2cc(Cl)ccc2c1Cl`, the inhibition is reported as -10.3% (inactive).

For `CC(=O)c1ccc(N2CCN(C(=O)c3nn(C)c4c3CS(=O)(=O)c3ccccc3-4)CC2)cc1`, the inhibition was 9% (inactive).

For `CCOc1cc(C2CC(=O)N3CN(C4CCCCC4)CSC3=C2C#N)ccc1O` (stereo unspecified), the inhibition was 62.4% (active).

For `CCOc1ccc(C(=O)NC(=S)NCCCN2CCOCC2)cc1`, the inhibition was -2.3% (inactive).

`CCOC(=O)c1c(NC(=O)CN2CCN(C(=O)c3ccco3)CC2)sc(C(N)=O)c1C` was tested, and the inhibition was 0% (inactive).

For `Oc1ccc(N=C/C=C/c2ccc(Br)cc2)cc1-c1nc2ccccc2s1`, the inhibition was 62.9% (active).

`CC(=O)Nc1ccc(OCCOc2ccc(/C=C3\C(=N)N4N=C(C)SC4=NC3=O)cc2)cc1` was tested, and the inhibition was 24.7% (inactive).

In the case of `O=C(CSc1nc2c(c(=O)n1-c1ccc(Cl)cc1)SCC2)NCC1CCCO1` (stereo unspecified), the inhibition is reported as -0.5% (inactive).

`O=C(/C=C/c1ccco1)NCC1COc2ccccc2O1` (stereo unspecified) was tested, and the inhibition was 11% (inactive).

`CCC(=O)Nc1ccc(C(=O)CSc2nc3ccccc3[nH]2)cc1` was tested, and the inhibition was 54.5% (active).

With `O=C(Nc1ccc(F)cc1)Nc1nnc(-c2ccncc2)s1` the inhibition was 50.5% (inactive) and the inhibition [1] was 37.8%.

In the case of `Nc1nc(O)c(N=Nc2ccc(S(N)(=O)=O)cc2)c(=O)[nH]1`, the inhibition is reported as 50% (active).

In the case of `O=C1NC(=O)/C(=C\c2ccc(N3CCOCC3)o2)N1`, the inhibition is reported as 71.7% (active).

In the case of `N#CC1=C2SCN(Cc3ccco3)CN2C(=O)CC1c1ccccc1F` (stereo unspecified), the inhibition is reported as 84.1% (inactive) and the inhibition [1] is reported as 33.2%.

For `CN(N)c1nc(-c2ccccc2)cc(-c2ccccc2)n1`, the inhibition was -4.2% (inactive).

For `CCCCOC(=O)/C(=C/C=C/c1ccccc1)NC(=O)c1ccccc1`, the inhibition was 7.4% (inactive).

`COc1ccc(-c2nn(-c3ccccc3)cc2/C=C(/C#N)C(N)=O)cc1[N+](=O)[O-]` was tested, and the inhibition was 54.4% (active).

With `CC(C)CC(NC(=O)c1ccccc1)C(=O)N/N=C/c1ccco1` (stereo unspecified) the inhibition was 3.7% (inactive).

In the case of `O=C1NC(=S)S/C1=C/c1ccc(N2CCOCC2)o1`, the inhibition is reported as 32.5% (inactive).

`N#C/C(=C/c1ccc(N2CCOCC2)o1)c1ccc(Br)cc1` was tested, and the inhibition was 39.6% (inactive).

For `CC(NC(=O)c1cc(Br)ccc1Br)c1ccccc1` (stereo unspecified), the inhibition was 15.9% (inactive).

In the case of `CC(=O)Nc1cc2c3c(c1)CCN3C(=O)CC2`, the inhibition is reported as 0.4% (inactive).

For `Cc1ccccc1NC1=C(Cl)C(=O)OC1NC(=O)c1ccccc1` (stereo unspecified), the inhibition was -0.5% (inactive).

In the case of `O=C(NNc1nc(-c2ccccc2)cs1)c1ccccc1`, the inhibition is reported as -28.9% (inactive).

In the case of `CCN(C(=O)COC(=O)c1c(C)nn(-c2ccccc2)c1C)C1CCS(=O)(=O)C1` (stereo unspecified), the inhibition is reported as 6.4% (inactive).

In the case of `COC(=O)Nc1nc2ccc(-c3n[nH]c(=O)c4ccccc34)cc2[nH]1`, the inhibition is reported as -0.4% (inactive).

For `N#C/C(C(N)=O)=c1/ccc2c(c1)N1C3=C(CCCC3)CC3CCCCC31N=2` (stereo unspecified), the inhibition was -26.9% (inactive).

In the case of `COc1ccc(-c2ccc(C(=O)O)o2)c([N+](=O)[O-])c1`, the inhibition is reported as 59.6% (active).
